# Screening data (PubChem BioAssay)
# DYRK1A inh = inhibitors of rat Dyrk1A kinase. Q63470. ADP-Glo luminescence, NFATc1 peptide. inhibition, % at 12.5 µM. 310,000 tested, 0.43% active. AID 504441; in the data active means inhibition above about 50%;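 further: plate controls were vehicle with enzyme for no effect and no enzyme for full effect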
# A1 inh = inhibitors of the anti-apoptotic protein A1, read as caspase activation; 330,000 tested, 0.066% active; MEF A1-2A-BIM cells, Caspase-Glo 3/7 luminescence, 3 h; percent of clofoctol response, vehicle zero; AID 2462; caspase activation, % (test concentration not listed);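 active means over half of replicate activation scores above 10%, or exactly half above 10 with the replicate mean above 10; inconclusive means replicate mean below 10 yet half the replicates above 10; inactive means over half of replicates below 10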
# dFosB act = enhances mouse delta FosB homodimer DNA binding. P13346. 340,000 tested, 0.99% active. activation, % at 25 µM. purified delta FosB, TAMRA-CDK5 oligo fluorescence polarization; percent of positive-control signal above neutral wells;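 active means mean activation above about 17%, with every replicate also reaching it, limit read from the data, passing the limit was not always enough; inconclusive means only one of the two conditions met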
# Beta2AR agonist = activates human beta-2 adrenergic receptor causing internalization; P07550; Am2.2-beta2AR cells, FAP receptor internalization, flow cytometry; response, % (test concentration not listed); 340,000 tested, 0.43% active; AID 504454;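 active means response above a set limit, near 3 SD of response in nonfluorescent compounds, cut at about 42% in these data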
# Target sequence (P07550 whole entry, looked up): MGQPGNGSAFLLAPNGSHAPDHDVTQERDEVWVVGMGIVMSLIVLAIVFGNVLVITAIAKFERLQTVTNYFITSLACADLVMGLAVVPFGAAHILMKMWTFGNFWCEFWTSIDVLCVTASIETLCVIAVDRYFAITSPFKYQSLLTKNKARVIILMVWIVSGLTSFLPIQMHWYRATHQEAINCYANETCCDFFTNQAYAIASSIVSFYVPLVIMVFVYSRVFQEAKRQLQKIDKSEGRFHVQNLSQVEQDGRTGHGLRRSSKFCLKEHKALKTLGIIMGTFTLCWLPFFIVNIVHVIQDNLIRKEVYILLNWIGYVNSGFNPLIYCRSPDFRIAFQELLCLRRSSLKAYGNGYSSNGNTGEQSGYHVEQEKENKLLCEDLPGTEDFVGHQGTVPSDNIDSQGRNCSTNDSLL
# * marks the source's active call; other numbers are inactive results; ? = inconclusive; . = not tested or not shown. Shown are actives, neighbours in structure and some others; about 1.6% of the full set was active somewhere.
SMILES,DYRK1A inh,A1 inh,dFosB act,Beta2AR agonist
Cc1cccc2c1c1ccc3c(c1n2C)C(=O)C=CC3=O,-2,.,-17,89*
COC(CNC(=O)c1ccc2c3c(onc13)-c1ccccc1C2=O)OC,14,-1,-7,48*
COc1cc(/C=C/C(=O)OCC(=O)NCCN2C(=O)CSC2=O)ccc1OC(F)F,6,1,1,-2
O=C(O)C(F)=C1c2ccccc2-c2ccccc21,.,1,.,0
CCCn1nc(C(=O)Nc2ccc3nc(N4CCOCC4)sc3c2)ccc1=O,-4,.,-5,9
CN(C)c1ccc(-c2cc(O)c3ncccc3c2)cc1,8,-8,-1,12
Nc1cccc(C(=O)OCC(=O)Nc2cccc3c2C(=O)c2ccccc2C3=O)c1,-6,0,-5,16
COc1cc(/C=C2\CCC/C(=C\c3ccc(O)c(OC)c3)C2=O)ccc1O,13,1,-12,43*
Cc1ccccc1C1c2[nH]c3ccccc3c2C[C@H]2C(=O)N(C3CCN(Cc4ccccc4)CC3)CC(=O)N12 (stereo partly drawn),-6,1,76*,13
O=C(Cn1cnc2c(nnn2-c2cccc(F)c2)c1=O)Nc1ccc2c(c1)OCCO2,6,0,?,-13
CN(C)C(=O)c1nnsc1Sc1ccc(Cl)cc1,0,0,1,-3
O=C(Nc1ccccc1N1CCOCC1)c1cc(-c2ccncc2)nc2ccccc12,.,0,-17,3
COc1ccc(C2=Nc3cccc4cccc(c34)N2)cc1,-4,0,55*,18
Cc1cc(C)nc(N/N=C/c2ccccc2OCc2ccc([N+](=O)[O-])cc2)n1,-4,-1,-6,97*
O=C(Cn1c(O)c(/C=C2\C=Nc3ccccc32)sc1=O)Nc1ccc2c(c1)OCO2,3,1,36*,7
O=C(Nc1ccncc1)c1ccc(Cl)c(S(=O)(=O)N2CCCC2)c1,7,0,-6,0
Cc1ccccc1NC(=S)c1nc2ccccc2[nH]1,3,-2,-3,-1
CCN1CCN(c2ccc(S(=O)(=O)N3CCCCC3)cc2NC(=O)c2cccc(C(F)(F)F)c2)CC1,5,0,21*,14
O=C(N[C@@H](Cc1ccccc1)C(=O)CCl)OCc1ccccc1,6,1,-3,47*
C=C1C(=O)C23C(O)C1CCC2C12CCCC(C)(COC(C)=O)C1C(O)C3(O)OC2 (stereo not drawn),.,.,2,58*
COc1cc(C2C3=C(Nc4nc(N)[nH]c(=O)c42)c2ccccc2C3=O)ccc1O (stereo not drawn),9,0,43*,-6
N=C1/C(=C\c2ccc(-c3ccc(C(=O)O)cc3)o2)C(=O)N=C2SC=C(c3ccccc3)N12,-8,.,-8,6
COc1ccc(-c2ccnc3nc(-n4cccc4)nn23)cc1,3,2,9,-20
COc1cccc(N(CC(=O)N2CCCC2)S(C)(=O)=O)c1,.,0,-1,0
O=C(Nc1ccccc1C(=O)N/N=C/c1ccccc1)c1ccco1,2,.,88*,7
SMILES,DYRK1A inh,A1 inh,dFosB act,Beta2AR agonist
Oc1ccc(/C=N/NC(=S)Nc2cccnc2)c(O)c1O,18,.,-5,67*
CCOC(=O)C1=C(COC(=O)/C=C/c2cccc(OC)c2OC)NC(=O)NC1C (stereo not drawn),-10,0,-30,12
CS(=O)c1nc(-c2ccc(Br)cc2)cc(-c2ccccc2)c1C#N (stereo not drawn),-3,0,-7,99*
O=C(N/N=C/c1ccccc1)c1ccc(N2CCCC2=O)cc1,1,-1,0,64*
O=C(N/N=C/c1coc2ccccc2c1=O)c1cn(-c2ccccc2)nc1-c1ccccc1,5,-2,-5,57*
COc1ccc([C@H]2C(C(=O)O)=C[C@@H](CC3CCCC3)N2S(=O)(=O)c2ccc(C)cc2)cc1OC,.,.,-3,16
Cc1ccc(C(=O)c2no[n+]([O-])c2C(=O)c2ccc(C)cc2)cc1,3,2,1,42*
O=C(N/N=C/c1cccc(F)c1)NC1CCCCC1,8,-1,-6,-6
Cc1cc(Cn2nnc3ccccc32)c(O)c(C(C)(C)C)c1,13,0,-3,2
